Test results published in PubChem BioAssay (NCI).
The panel holds about 83,000 compounds, 20% with a hit somewhere; the sample as a whole holds those more often.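 96-well plates, one dose, 48 hours. Percent growth reported; active if below 10.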 Activity calls are given as the source filed them.

Experiments:
Assay in all cases: NCI-60 one-dose screen, 48 h (100 = growth as untreated, 0 = no growth, -100 = all killed)
[1] = tested on: HCT-15 colon; conditions: 10 µM unless noted
[2] = tested on: HT29 colon; conditions: 10 µM unless noted
[3] = tested on: SNB-19 CNS; conditions: 10 µM unless noted
[4] = tested on: U251 CNS; conditions: 10 µM unless noted
[5] = tested on: PC-3 prostate; conditions: 10 µM unless noted
[6] = tested on: SK-MEL-5 melanoma; conditions: 10 µM unless noted
[7] = tested on: UACC-62 melanoma; conditions: 10 µM unless noted
[8] = tested on: LOX IMVI melanoma; conditions: 10 µM unless noted
[9] = tested on: SK-MEL-2 melanoma; conditions: 10 µM unless noted
[10] = tested on: EKVX NSCLC; conditions: 10 µM
[11] = tested on: SN12C renal; conditions: 10 µM unless noted
[12] = tested on: UO-31 renal; conditions: 10 µM unless noted
[13] = tested on: TK-10 renal; conditions: 10 µM unless noted
[14] = tested on: ACHN renal; conditions: 10 µM unless noted
[15] = tested on: A498 renal; conditions: 10 µM unless noted
[16] = tested on: CCRF-CEM leukemia; conditions: 10 µM
[17] = tested on: SNB-75 CNS; conditions: 10 µM unless noted
[18] = tested on: SK-MEL-28 melanoma; conditions: 10 µM unless noted
[19] = tested on: MOLT-4 leukemia; conditions: 10 µM unless noted
[20] = tested on: CAKI-1 renal; conditions: 10 µM unless noted

Measured: growth

OCC1OC(O)C(O)C(O)C1O (stereo not drawn)
inactive: [1] 97.2% | [2] 92.5% | [3] 107% | [4] 113% | [5] 92.2% | [6] 110% | [7] 117% | [8] 100% | [9] 115% | [10] 114% | [11] 103% | [12] 97.4% | [13] 100% | [14] 99.9% | [15] 105% | [16] 92.3%

COc1ccc(C(=O)CC(c2ccccc2)C(C#N)c2ccccc2)cc1 (stereo not drawn)
inactive: [1] 96.5% | [2] 82.3% | [17] 83.8% | [3] 92.4% | [5] 64.8% | [6] 86.6% | [8] 85.2% | [18] 97% | [9] 71.6% | [10] 84.9% | [11] 86.8% | [12] 69.2% | [13] 88% | [14] 88.8% | [15] 86.5% | [16] 84.1%

Oc1ccc(Cc2ccccc2Cl)c(O)c1
inactive: [1] 97.2% | [2] 106% | [17] 80.5% | [3] 100% | [5] 82.5% | [6] 97.7% | [7] 85.7% | [8] 86.3% | [18] 110% | [9] 97.8% | [10] 96.3% | [11] 91.2% | [12] 61.1% | [13] 103% | [14] 92% | [15] 75.3% | [16] 94.1% | [19] 88.7%

c1ccc2c(c1)OC1OC2Oc2ccccc21
inactive: [1] 98.1% | [2] 95.6% | [17] 90% | [3] 97.6% | [5] 91.6% | [6] 103% | [7] 92.5% | [8] 91.1% | [18] 103% | [9] 87.7% | [10] 105% | [11] 98.9% | [12] 90.1% | [13] 97.6% | [14] 101% | [15] 117% | [16] 97.6% | [19] 95.4%

Fc1ccc([I+]c2ccc(F)cc2)cc1
inactive: [1] 94.3% | [2] 38.2% | [17] 80% | [3] 70% | [5] 63.5% | [6] 52.2% | [7] 82.5% | [8] 47.9% | [18] 95.8% | [9] 68.8% | [11] 92.9% | [12] 74.6% | [13] 71.2% | [14] 79.5% | [20] 61.2% | [15] 78.3% | [16] 48.2%

C/C(=C\c1ccccc1)c1ccccn1
inactive: [1] 103% | [2] 113% | [17] 89.1% | [3] 92.1% | [5] 98.7% | [6] 103% | [8] 112% | [18] 107% | [9] 128% | [10] 98.7% | [11] 95.8% | [12] 98.9% | [13] 162% | [14] 105% | [15] 111% | [16] 94.5%

CC(=O)OC(C)C(=O)NCC(C)O (stereo not drawn)
inactive: [1] 100% | [2] 110% | [17] 93.2% | [3] 110% | [5] 96.6% | [7] 122% | [8] 101% | [18] 105% | [9] 110% | [11] 106% | [12] 82.4% | [13] 113% | [14] 102% | [20] 108% | [15] 98.2% | [16] 98.9% | [19] 98.1%

c1ccc(CNCCNCc2ccccc2)cc1
inactive: [1] 101% | [2] 108% | [17] 86.7% | [3] 107% | [5] 92.4% | [6] 107% | [7] 105% | [8] 110% | [18] 108% | [9] 102% | [11] 105% | [12] 79.4% | [13] 119% | [14] 99.7% | [15] 96.5% | [16] 92.6%

CCCCCCCCCCCCCCCc1ccc(N)c(OC2OC(CO)C(O)C(O)C2O)c1 (stereo not drawn)
active: [16] 5.48%
inactive: [1] 98.4% | [2] 103% | [3] 101% | [5] 58.3% | [6] 111% | [7] 76.3% | [8] 86.3% | [18] 112% | [9] 80.6% | [10] 81.6% | [11] 87.6% | [12] 57.6% | [13] 113% | [14] 86.1% | [15] 79.2% | [19] 60.8%

COc1ccc(Nc2ccc3ccccc3c2)cc1
inactive: [1] 78.2% | [2] 64.9% | [17] 64.3% | [3] 79.5% | [5] 71.5% | [6] 73.8% | [7] 62.1% | [8] 74.2% | [18] 89.8% | [9] 67.2% | [10] 92.8% | [11] 76.9% | [13] 77.2% | [14] 92% | [15] 52.8% | [16] 56.9%

Cc1cc(-c2ccc(N=Nc3ccc4c(S(=O)(=O)O)cc(S(=O)(=O)O)c(N)c4c3O)c(C)c2)ccc1N=Nc1ccc2c(S(=O)(=O)O)cc(S(=O)(=O)O)c(N)c2c1O
inactive: [1] 96.6% | [2] 83.6% | [17] 112% | [3] 111% | [5] 81.9% | [6] 94.1% | [7] 77.3% | [8] 96.9% | [18] 120% | [9] 112% | [10] 86.6% | [11] 99.1% | [12] 74.1% | [13] 112% | [14] 91.6% | [15] 103% | [16] 85.7%

CN(C)CC1CCCCCC(CN(C)C)C1=O (stereo not drawn)
active: [1] 7.44% | [13] -22.3% | [14] -49.8% | [16] -23.7%
inactive: [2] 31.8% | [17] 98.4% | [3] 108% | [5] 86.7% | [6] 104% | [7] 91.9% | [8] 81.3% | [18] 94.8% | [9] 106% | [10] 111% | [11] 94.9% | [12] 10.5% | [15] 117%

COc1cc(C(O)C2C(=O)OCC2C2(c3ccc4c(c3)OCO4)SCCCS2)cc(OC)c1OC (stereo not drawn)
inactive: [1] 96.6% | [2] 102% | [3] 96.4% | [5] 84.1% | [6] 99.1% | [7] 87.5% | [8] 92.1% | [18] 108% | [9] 95.6% | [10] 88.7% | [11] 101% | [12] 93.2% | [13] 98.2% | [14] 103% | [15] 84.4% | [16] 98.2% | [19] 94%

OCCN1CCCCCCC1
inactive: [1] 91.4% | [2] 106% | [17] 115% | [3] 101% | [5] 93.5% | [6] 102% | [7] 101% | [8] 103% | [18] 104% | [9] 112% | [11] 93.7% | [12] 88% | [13] 99.9% | [14] 103% | [15] 100%
